The record followed here is PubChem BioAssay (Tox21).

Activity calls are given as the source filed them. Calls follow the shape of the dose curve; as a rule, active = well fitted curve in the direction sought with a large enough effect in the repeat runs; inconclusive = weak or mixed curves; inactive = flat fitted curve, though single readings scatter.
% is scaled to controls: 0 for no effect and ±100 for the full control effect.

This assay is described as follows: qHTS assay to test for compound auto fluorescence at 590 nm (red) in HepG2 cells (AID 720674). Particulars: HepG2 autofluorescence, red 540/590 nm, 1 h; series mostly up to 91.3 µM; fluorescence, relative to Rose Bengal: at the top concentration. The source says:
U.S. Tox21 Program National Center for Advancing Translational Sciences [NCATS] NIH Chemical Genomics Center [NCGC] U.S. Environmental Protection Agency [EPA] National Institutes of Environmental Health Sciences [NIEHS] National Toxicology Program [NTP] U.S. Food and Drug Administration [FDA] Tox21 Assay Overview: Compound auto fluorescence often interferes with screening of the compound library against various biological targets and signaling pathways. Some of these compounds may have fluorophoric properties. Such properties may interfere with the assay outputs resulting in false positives and/or negatives. To decrease such complications and ensure the compound activities are relevant in terms of biological response, the Tox21 10K compound library was screened for auto fluorescence. From the fluorophores used as reporter signals in our screening assays, the auto fluorescence equivalencies of compounds against three fluorophores have been evaluated: Triamterene, Fluorescein and Rose Bengal sodium for blue, green and red fluorescence, respectively. The fluorescence intensities were measured using Excitation/Emission wavelengths at 405/460nm, 485/535nm and 540/590nm for blue, green and red labels, respectively. This assay includes the red fluorescence data.
Tox21 Assay Protocol Summary: 2,000 HepG2 cells in 5 uL of culture medium (MEM containing 10% FBS) per well were dispensed into black wall/clear bottom 1536-well plates using a Multidrop Combi Dispenser (ThermoFisher Scientific, Waltham, MA). The assay plates were incubated overnight at 37 C to allow cell attachment to the well bottom, followed by the transfer of 23 nL compound or DMSO vehicle by a pintool work station (Kalypsys , San Diego, CA). After the assay plates were incubated for 1 hr at 37 C and 5% CO2, fluorescence intensities in the assay plates were measured by an Envision (PerkinElmer, Shelton, CT) plate reader using three labels for measuring blue, green and red fluorescence at […] 460, 535 and 590 nm respectively.
As for `CCCCCCC1CCCC(=O)O1` (stereo not given), the “fluorescence, relative to Rose Bengal” value was 0.106% (inactive).

As for `c1cnccn1`, the “fluorescence, relative to Rose Bengal” value was -0.0687% [at 95.7 µM] (inactive).

For the compound `C=CC(=O)OCCOC(=O)C=C`, the “fluorescence, relative to Rose Bengal” value was 0.0233% (inactive). Still for that read-out and setting: the result for `OC1CCCc2ccccc21` (stereo not given) reads -0.0378% (inactive). Consider `CCC(CC)(CC(=O)Nc1cccc(/C=C/c2nc(C3CCC3)cs2)c1)C(=O)O`, for which the “fluorescence, relative to Rose Bengal” value is -0.175% [at 46 µM] (inactive).

For `Cc1c(F)c(N2CCNC(C)C2)cc2c1c(=O)c(C(=O)O)cn2C1CC1` (stereo not given), the “fluorescence, relative to Rose Bengal” value was -0.38% [at 46 µM] (inactive). On to `OC[C@H]1O[C@H](O[C@H]2O[C@H](CO)[C@@H](O)[C@H](O)[C@H]2O)[C@H](O)[C@@H](O)[C@@H]1O`, for which the “fluorescence, relative to Rose Bengal” value is 0.0019% (inactive). Turning to `C#C[C@]1(OC(C)=O)CC[C@H]2[C@@H]3CCC4=C[C@@H](OC(C)=O)CC[C@@H]4[C@H]3CC[C@@]21C`, the Potency entry is “inactive”. Consider `Cc1cc(C(C)(C)C)c(O)c(C)c1Cn1c(=O)n(Cc2c(C)cc(C(C)(C)C)c(O)c2C)c(=O)n(Cc2c(C)cc(C(C)(C)C)c(O)c2C)c1=O`, for which the “fluorescence, relative to Rose Bengal” value is -0.0179% (inactive). The same measure, in the same setting: to `CCCCCCCCCCCCOCCOCCOCCOCCOCCOCCOCCOCCOCCO` belongs 0.043% [at 46 µM] (inactive). Turning to `CC(C)OC(=O)C(O)(CC(=O)O)CC(=O)O`, the “fluorescence, relative to Rose Bengal” value was 0.0022% (inactive). In the case of `CC1(C)CCC[C@]2(C)[C@H]3CC(=O)O[C@]3(C)CC[C@@H]12`, the “fluorescence, relative to Rose Bengal” value is 0.0014% (inactive). As to `CC1=Nc2ccccc2C1(C)C`, the “fluorescence, relative to Rose Bengal” value is -0.0113% (inactive). As for `CC1=CCC(=C(C)C)CC1`, the “fluorescence, relative to Rose Bengal” value was -0.0101% (inactive). `Cc1ccc(C(=O)O)cc1`: the “fluorescence, relative to Rose Bengal” value was 0.0248% [at 95.7 µM] (inactive). For `CCCCC(CC)COC(=O)CCCCC(=O)OCc1ccccc1` (stereo not given), the “fluorescence, relative to Rose Bengal” value was -0.762% (inactive). The same measure, in the same setting: the result for `CCCCCc1ccc(Cl)cc1` reads -0.173% (inactive).

Regarding `Cc1ccc(N/N=c2\c(=O)cc/c(=N\Nc3ccc(S(=O)(=O)O)cc3)c2=O)c(C)c1`, the “fluorescence, relative to Rose Bengal” value is -0.111% (inactive). As for `O=C(O)c1cc(=O)c2ccccc2o1`, the “fluorescence, relative to Rose Bengal” value was 0.0005% [at 46 µM] (inactive). Still for that read-out and setting: the result for `NC(=O)c1cccc([N+](=O)[O-])c1` reads -0.0362% (inactive); that for `COC(=O)c1ccccc1OC`, 0.0045% (inactive). Consider `O=C1CCCCCCCCCCCCCCCO1`, for which the “fluorescence, relative to Rose Bengal” value was 0.561% (inactive). `CN(C)Cc1cc(C(C)(C)C)c(O)c(C(C)(C)C)c1`: the “fluorescence, relative to Rose Bengal” value was 0.0298% (inactive). The same measure, in the same setting: the result for `CCCNCCC` reads -0.0123% (inactive).

As for `CCCC(=O)OC(C)(C)Cc1ccccc1`, the “fluorescence, relative to Rose Bengal” value was -0.26% (inactive). Consider `CC(C)(C)C1CCC(=O)CC1`, for which the “fluorescence, relative to Rose Bengal” value was 0.0291% (inactive).

With `COC1=C(OC)C(=O)C(CCCCCCCCCCO)=C(C)C1=O`, the “fluorescence, relative to Rose Bengal” value is -0.162% [at 46 µM] (inactive).

Take `CC[C@H](C)COC(=O)/C=C/c1ccc(N=Cc2ccc(OC)cc2)cc1`: the “fluorescence, relative to Rose Bengal” value was -0.0397% (inactive).

In the case of `CCCCC(CC)CN1CN(CC(CC)CCCC)CC(C)(N)C1` (stereo not given), the fluorescence, relative to Rose Bengal was 0.775% [at 18.6 µM] (inactive). Consider `C#C[C@]1(OC(C)=O)CC[C@H]2[C@@H]3CCC4=C/C(=N/O)CC[C@@H]4[C@H]3CC[C@@]21CC`, for which the “fluorescence, relative to Rose Bengal” value is -0.641% [at 46 µM] (inactive). Consider `CN1CCN(Cc2cc(-c3ccc4[nH]c(=O)oc4c3)co2)[C@@H](c2ccc(F)cc2)C1`, for which the “fluorescence, relative to Rose Bengal” value is -0.0565% (inactive). As to `CCOC(=O)Cn1cccc1-c1nc(-c2ccc(OC)cc2)c(-c2ccc(OC)cc2)s1`, the “fluorescence, relative to Rose Bengal” value was 0.0771% [at 46 µM] (inactive). Take `CCCCOC(=O)CO`: the “fluorescence, relative to Rose Bengal” value is -0.635% (inactive). On the same count and under the same terms, to `OCC(F)(F)F` belongs 0.362% [at 95.7 µM] (inactive). Turning to `CCCCCCCCCCCCCC[N+](C)(C)C`, the Potency entry is “inactive”. Consider `O=C(/C=C/c1ccccc1)OC/C=C/c1ccccc1`, for which the “fluorescence, relative to Rose Bengal” value is -0.124% (inactive). On to `CC(C)(C)NSc1nc2ccccc2s1`, for which the “fluorescence, relative to Rose Bengal” value was 0.0293% [at 95.7 µM] (inactive).

Turning to `OC/C=C/CO`, the “fluorescence, relative to Rose Bengal” value is 0.0152% (inactive). Take `CCOC(=O)NNc1ccc(N(CC)CC(C)O)nn1` (stereo not given): the “fluorescence, relative to Rose Bengal” value was -0.151% [at 46 µM] (inactive).

Consider `CC(C)(C)CC(C)(C)c1ccc(Nc2ccc(C(C)(C)CC(C)(C)C)cc2)cc1`, for which the fluorescence, relative to Rose Bengal was 0.212% [at 3.72 µM] (inactive).
